Test results from publication PMC4336329 (PLoS ONE, 2015).
About 14,000 (4.5%) of roughly 310,000 compounds showed an effect of 50% or more. The effect is printed as a negative number. For the sample, strong results were picked, then their nearest neighbours and some compounds at random.

biological target: human ether-à-go-go-related gene (hERG) potassium channel (human, UniProt Q12809); assay: primary screen, population patch clamp on CHO cells stably expressing hERG; higher = less effect of the substance
Sequence (Q12809 whole entry, looked up): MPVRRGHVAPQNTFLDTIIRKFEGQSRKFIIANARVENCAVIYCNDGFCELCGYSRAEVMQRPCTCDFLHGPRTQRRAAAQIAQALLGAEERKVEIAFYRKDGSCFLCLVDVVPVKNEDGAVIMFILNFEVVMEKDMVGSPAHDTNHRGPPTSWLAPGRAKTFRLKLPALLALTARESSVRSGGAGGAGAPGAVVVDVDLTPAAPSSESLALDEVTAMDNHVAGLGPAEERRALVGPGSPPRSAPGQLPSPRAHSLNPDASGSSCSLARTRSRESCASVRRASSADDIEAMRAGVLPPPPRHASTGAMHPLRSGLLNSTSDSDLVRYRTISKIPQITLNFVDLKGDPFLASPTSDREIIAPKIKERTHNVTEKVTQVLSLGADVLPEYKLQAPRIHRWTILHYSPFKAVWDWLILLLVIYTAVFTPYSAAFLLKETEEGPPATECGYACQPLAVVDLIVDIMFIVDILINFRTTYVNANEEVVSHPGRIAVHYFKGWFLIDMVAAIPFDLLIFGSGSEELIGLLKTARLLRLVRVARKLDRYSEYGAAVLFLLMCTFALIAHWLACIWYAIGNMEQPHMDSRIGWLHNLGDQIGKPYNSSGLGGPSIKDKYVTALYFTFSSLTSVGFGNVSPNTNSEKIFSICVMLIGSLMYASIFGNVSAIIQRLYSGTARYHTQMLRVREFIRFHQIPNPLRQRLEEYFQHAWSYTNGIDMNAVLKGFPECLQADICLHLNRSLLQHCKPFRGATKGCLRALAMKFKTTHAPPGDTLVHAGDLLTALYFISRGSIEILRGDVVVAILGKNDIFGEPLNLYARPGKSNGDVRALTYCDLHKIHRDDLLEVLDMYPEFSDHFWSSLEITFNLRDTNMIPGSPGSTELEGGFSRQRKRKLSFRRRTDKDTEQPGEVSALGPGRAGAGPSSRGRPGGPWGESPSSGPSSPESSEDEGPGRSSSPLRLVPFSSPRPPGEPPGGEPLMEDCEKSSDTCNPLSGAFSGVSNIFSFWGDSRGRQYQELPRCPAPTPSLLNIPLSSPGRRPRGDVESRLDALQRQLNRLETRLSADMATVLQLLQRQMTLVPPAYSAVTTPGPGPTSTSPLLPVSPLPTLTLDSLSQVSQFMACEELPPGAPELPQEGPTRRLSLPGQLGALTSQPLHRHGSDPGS
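Also: peak tail current of the secondary pulse compared with the same well before compound.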

Compound | hERG current change (%, negative = inhibition) at 10uM [%]
Cc1cc[n+](CC(=O)c2ccc(NC(=O)c3ccccc3)cc2)cc1.[Br-] | 2.6
CCNC(=S)N/N=C1\CCCCc2ccccc21 | -3.93
C/C(CC(=O)N(C(C)C)C(C)C)=N\NC(=O)COc1ccc(Br)cc1Br | -51.3
CCc1ccc2[nH]c(=O)c(CN(CCN(C)C)C(=O)Nc3ccccc3OC)cc2c1 | -64.7
CCOc1ccc(OCCC(=O)OC(C)C(=O)Nc2ccc(C(C)=O)cc2)cc1 (stereo not shown) | 8.72
Cc1cccc(-c2nc(Nc3cccc(O)c3)c3ccccc3n2)c1 | 21.8
Cc1ccc(C(=O)NC2CCCC(C)C2C)cc1S(=O)(=O)N1CCCCC1 (stereo not shown) | -20.6
OCCOCCn1c(-c2ccccc2)nc(=S)c2c1CCCC2 | 9.34
CC(=O)c1ccc(N2CCN(CC(=O)NCc3ccccc3)CC2)cc1 | -44.3
CC1=CC(C)(C)N(C(=O)CSc2nnc(N)s2)c2cc(C)c(C)cc21 | -6
O=C(N/N=C/c1cc([N+](=O)[O-])ccc1Cl)c1cc(-c2ccccc2)nc2ccccc12 | 7.64
Cc1cc2c(cc1S(=O)(=O)CCC(=O)NC1CCC(C)CC1)OCC(=O)N2 (stereo not shown) | -14.7
O=C(NC(=O)c1ccc(F)cc1)Nc1nc(-c2cccs2)cc(C(F)(F)F)n1 | 12.2
COc1ccc(Cc2noc(CN3CCCN(Cc4ccc(F)cc4)CC3)n2)cc1OC | -60.8
O=[N+]([O-])CC(=Nc1ccc(F)cc1)N/N=C\c1oc(O)c2ccccc12 | -0.338
COc1cc(/C=C/C(=O)OCC(=O)Nc2ccc(C)cc2[N+](=O)[O-])ccc1O | -20.5
CCN(CC)CCCn1c2c(c(SCC(=O)Nc3ccccc3Cl)nc1=O)CCC2 | -55.4
O=C(Cc1ccccc1)N1CCN(c2ccc([N+](=O)[O-])cc2)CC1 | -55.2
COc1ccc2cc(C)c(SCC(=O)Nc3cc(C)on3)nc2c1 | 6.5
COC(=O)CSc1[nH]c2ccc(Br)cc2c1[N+](=O)[O-] | 16.7
COc1cccc(NS(=O)(=O)c2ccc3c(c2)n(C)c(=O)c(=O)n3C)c1 | -6.59
Cc1ccc(C)c(N(CC(=O)NC(C)(C)C)C(=O)CCC(=O)Nc2nccs2)c1 | 2.56
Cc1cc(C)nc(SCc2nnc(SCC(N)=O)o2)n1 | 15.7
Cl.O=C1CSC(c2cccc([N+](=O)[O-])c2)N1CCN1CCCCC1 (stereo not shown) | -21.4
c1ccc(CNc2ncnc3sc4c(c23)CCC4)nc1 | -19.8
O=C(c1cccc([N+](=O)[O-])c1)N1CCN(C(=O)c2ccco2)CC1 | -10.8
CCC(C)N1C(=O)c2ccccc2C1C(=O)NC1CCCCCC1 (stereo not shown) | 4.45
CCC(C)NC(=O)C1CCN(S(=O)(=O)c2ccc(-n3cnnn3)cc2)CC1 (stereo not shown) | 3.26

Compound | hERG current change (%, negative = inhibition) at 10uM [%]
Cc1cc(C)nc(NC2=NCC(=O)N2c2ccccc2Br)n1 | 8.96
S=C(NCCc1cnc[nH]1)NC1CCCC1 | 23.2
CC(C)C(NC(=O)c1ccc(C(C)(C)C)cc1)C(=O)NC1=NCCS1 (stereo not shown) | -6.13
Cc1cccc(OCC(=O)Nc2ccc(S(=O)(=O)Nc3onc(C)c3C)cc2)c1C | 13.3
CN(C)S(=O)(=O)c1cccc(NC(=S)N/N=C/C(c2ccccc2)c2ccccc2)c1 | 1.1
COc1ccc(NC(=O)NCCCN2CCC(Cc3ccccc3)CC2)cc1 | -77.5
O=C(C1=C[C@H](c2ccc(C(F)(F)F)cc2)C[C@H](OCc2ccc(CO)cc2)O1)N1CCN(Cc2ccccc2)CC1 | -15.2
Cc1ccc(NC(=O)C[n+]2cc(-c3ccccc3)n3c2CCC3)c(C)c1.[Cl-] | -9.62
Cc1nnc(N/N=C/c2ccc(-c3ccccc3F)o2)n1N.Cl | -40.3
COc1ccc2sc(-c3ccccc3OC)c(-c3ccc4c(c3)OCCO4)c2c1 | 17.2
CN(C1CCCC1)C1CCN(C(=S)Nc2cc(F)cc(F)c2)CC1 | -42
COC(=O)c1ccc(OC(C)C(=O)c2ccc(C)cc2)cc1 (stereo not shown) | -21.5
O=C(CSc1nnc(-c2cccnc2)n1Cc1ccco1)N1c2ccccc2Sc2ccccc21 | -33.7
CCOC(=O)N1CCC(N2CCCC(CO)(Cc3ccccc3C)C2)CC1 (stereo not shown) | 0.621
COCC1CCCCN1Cc1cn(-c2ccccc2)nc1-c1ccc2c(c1)OCO2 (stereo not shown) | -37.1
COc1ccc(C(CNC(=O)c2cccc(NS(=O)(=O)c3ccccc3)c2)N(C)C)cc1 (stereo not shown) | -46.4
CN1CCN(C2Cc3ccccc3Sc3cc(C(F)(F)F)ccc32)CC1.O=C(O)/C=C\C(=O)O (stereo not shown) | -70.2
CCN(CC)C(=S)Nc1ccc(OC(F)F)cc1 | -28.6
CCCOc1ccc(C2=CSC3=NCCN23)cc1[N+](=O)[O-] | -73.6
COc1ccc(C(=O)CN2CCN(c3cc(C)nc4ccccc34)CC2)cc1 | -68.8
O=C1C=C(Nc2ccc(Cl)cc2)CC(c2ccco2)C1 (stereo not shown) | -1.85
Cc1c(C(=O)/C=C/N(C)C)nnn1-c1ccc(F)c(Cl)c1 | 2.73
Cc1cc(Cl)c(OCCCNC2CCCC2)c(Br)c1.O=C(O)C(=O)O | -56.9
Cc1ccc(NC(=S)Nc2nc(CC(=O)Nc3ccccc3)cs2)cc1 | 13
Cc1ccc(Nc2nc(CSc3nnnn3-c3ccccc3)cs2)cc1 | 14.7
O=C1CCC(=O)N1c1ccc(NC2CCN(Cc3ccccc3)CC2)c([N+](=O)[O-])c1 | 2.23
COc1cc(CNCc2ccccn2)ccc1OCc1cccc(Cl)c1.Cl | -54
